Here are results for 21 compounds from the supplement of paper PMC11060735.

Structures can show the parent of a compound that is named as a salt. Hit rate of the full screen: of about 1,800 compounds, about 50 (3%) showed activity. For the sample, actives were picked, then their nearest neighbours and some compounds at random. Unmarked numbers belong to inactive results.

The assay relates to mouse p16Ink4a+/- lung fibroblasts (INKBRITE, bleomycin-injured). Kind of assay: percentage of GFP+ (p16Ink4a+) fibroblasts among all cells in well; higher = less depletion of p16Ink4a+ cells, active = 20 or less. Conditions: 1 µM; 3 days.
As to `COc1ccc2cccc(CCNC(C)=O)c2c1` [Agomelatine], the “percentage of GFP+” value was 39.1%.
As to `Cn1cnc2c(F)c(Nc3ccc(Br)cc3F)c(C(=O)NOCCO)cc21`, the “percentage of GFP+” value was 44.7%.
The value for `Nc1ccn([C@@H]2O[C@H](CO)[C@@H](O)C2(F)F)c(=O)n1` [Gemcitabine] was 17.1% (active); that for `CC(C)(OCc1nn(Cc2ccccc2)c2ccccc12)C(=O)O` [Bindarit] was 45.3%; that for `CNCC[C@H](Oc1cccc2ccccc12)c1cccs1` [Duloxetine] was 33.8%.
The value for `CCCN1CCCC[C@H]1C(=O)Nc1c(C)cccc1C` [Ropivacaine, Ropivacaine Hydrochloride] was 46%.
The same measure for `Cc1ccc(NC(=O)c2ccc(CN3CCN(C)CC3)cc2)cc1Nc1nc(-c2cccnc2)cs1` [Masitinib]: 30.8%; for `O=C(O)c1ccc2c(c1)nc(Nc1cccc(Cl)c1)c1ccncc12` [Silmitasertib]: 43.8%; for `CO/N=C(/C(=O)N[C@H]1C(=O)N2C(C(=O)O)=C(Cn3ccc(=N)n3CCO)CS[C@H]12)c1csc(N)n1` [Cefoselis Sulfate]: 17.3% (active).
In the case of `N[C@@H](CC(=O)N1CCn2c(nnc2C(F)(F)F)C1)Cc1cc(F)c(F)cc1F` [Sitagliptin], the “percentage of GFP+” value was 44.6%.
Consider `Cc1cc(N2CCOCC2)ccc1Nc1nc(NC2CCCCC2)c2[nH]cnc2n1`, for which the “percentage of GFP+” value was 33.6%.
The value for `COC(=O)CCSCc1ccc(-c2onc(C)c2NC(=O)OC(C)c2ccccc2Cl)cc1` (stereo unspecified) was 43.9%.
The same measure for `CCn1cc(C(=O)O)c(=O)c2cc(F)c(N3CCNC(C)C3)c(F)c21` (stereo unspecified) [Lomefloxacin]: 44%; for `O=c1c(-c2ccc(O)cc2)coc2cc(O)cc(O)c12` [Genistein]: 47.5%.
The value for `COc1c(C)cnc(Cn2cnc3c(Cl)nc(N)nc32)c1C` was 7.81% (active); that for `CC1(C)CCC(C)(C)c2cc(NC(=O)c3ccc(C(=O)O)cc3)ccc21` [Tamibarotene] was 28.2%; that for `Cc1cc(C)c(CNC(=O)c2cc(-c3ccc(CN4CCOCC4)cc3)cc3c2cnn3C2CCCC2)c(O)n1` was 49.7%.
For the compound `CCCCCCCCCCCCCCCC(=O)OC1C(SC)OC(C(NC(=O)C2CC(CCC)CN2C)C(C)Cl)C(O)C1O` (stereo unspecified) [Clindamycin palmitate HCl], the “percentage of GFP+” value was 45.8%.
The same measure for `O=C1CCc2cc(OCCCCc3nnnn3C3CCCCC3)ccc2N1` [Cilostazol]: 45.1%.
As for `OCc1c[nH]c2ccccc12` [Indole-3-carbinol], the “percentage of GFP+” value was 47%.
The same measure for `CCCCCCCCCC(=O)N[C@@H](Cc1c[nH]c2ccccc12)C(=O)N[C@H](CC(N)=O)C(=O)N[C@@H](CC(=O)O)C(=O)N[C@@H]1C(=O)NCC(=O)N[C@H](CCCN)C(=O)N[C@@H](CC(=O)O)C(=O)N[C@@H](C)C(=O)N[C@@H](CC(=O)O)C(=O)NCC(=O)N[C@H](CO)C(=O)N[C@@H]([C@@H](C)CC(=O)O)C(=O)N[C@@H](CC(=O)c2ccccc2N)C(=O)O[C@@H]1C` [Daptomycin]: 37.2%.
